Results published in PubChem BioAssay AID651898 (Broad Institute, 2012).
The other results are listed elsewhere or left out. Activity calls are given as the source filed them. No rule for the calls is given here.

assay: HepG2 hepatoma cell viability loss – plate reader, cherry-pick, two tests, cytotoxicity control, dose response (AID 651898); conditions: max activity: at 12 µM, test 1 unless noted; series mostly up to 26 µM; activity change, negative = cytotoxicity: at the top concentration

Row | SMILES | max activity | activity change, negative = cytotoxicity
1 | Cc1c(OC(C)C(=O)NCC2CCC(C(=O)O)CC2)ccc2c1oc(=O)c1ccccc12 (stereo not drawn) | 38.2% (inactive) | –
2 | CCCOc1ccc2c3c(c(=O)oc2c1OCCC)CCC3 | 27.7% [at 26 µM, test 1] (inactive) | –
3 | Cc1nc2nc(SCC(=O)NCc3ccco3)nn2c(C)c1Cc1ccccc1 | 6.48% [at 0.195 µM, test 1] (inactive) | –
4 | CN1c2ccc(-c3ccccc3)cc2[C@H]2[C@H](CCN2C(=O)Cc2ccccn2)[C@H]1CO | 20.8% [measured here: replicate test 2 max activity, at 23.5 µM, test 2] | 20.8% [at 23.5 µM] (inactive)
5 | COCCNC(=O)C[C@H]1CC[C@@H]2[C@H](COc3ccc(NC(=O)Nc4cccc(F)c4)cc3C(=O)N2C)O1 | 9.85% [measured here: replicate test 2 max activity, at 3 µM, test 2] | 9.7% [at 23.5 µM] (inactive)
6 | O=C(CSc1n[nH]c(-c2cccnc2)n1)Nc1ccnc2ccccc12 | 8.04% (inactive) | –
7 | CS(=O)(=O)N1[C@H](C(=O)NCc2ccncc2)[C@@H](CO)[C@@H]2Cn3c(ccc(C4=CCCCC4)c3=O)[C@@H]21 | -13.1% [measured here: replicate test 2 max activity, at 3 µM, test 2] | -12.1% (inactive)
8 | O=C(c1ccncc1)N1CC[C@@H]2[C@H]1c1cc(Br)ccc1N[C@@H]2CO | -16.4% [measured here: replicate test 2 max activity, at 0.8 µM, test 2] | 2.06% (inactive)
9 | CC(=O)O[C@]1(C(C)=O)CC[C@H]2[C@@H]3C=C(C)C4=CC(=O)CC[C@]4(C)[C@H]3CC[C@@]21C | 5.11% [at 1.6 µM, test 1] (inactive) | –
